Conditions in all cases: mRNA level, 48 h; actives raise or lower the signal
Read-out in experiment [1]: ABC Transporter (ABCC3), ABCC3 (gene 8714)
The experiment can be described thus: LTEA_HepaRG_ABCC3: Life Technologies and Expression Analysis (LTEA) Assay for ABC Transporter (ABCC3) using HepaRG (AID 2283462). In a few lines: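 Transcript level by TaqMan qRT-PCR, normalised to three housekeeping genes, fitted in both directions relative to vehicle. Chemicals tested in duplicate at eight half-log concentrations up to 100 uM for 48 h on HepaRG cells (0.5% DMSO).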

Read-out in experiment [2]: ABC Transporter (ABCC2), ABCC2 (gene 1244)
The experiment can be described thus: LTEA_HepaRG_ABCC2: Life Technologies and Expression Analysis (LTEA) Assay for ABC Transporter (ABCC2) using HepaRG (AID 2283464). The method, boiled down: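 Endpoint is ABCC2 transcript level from qRT-PCR, normalized to three housekeeping genes and fitted bidirectionally relative to DMSO. Human HepaRG cells received test chemical for 48 h at up to 100 uM (8 points, half-log steps, 0.5% DMSO), duplicate wells.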

Read-out in experiment [3]: Broad substrate specificity ATP-binding cassette transporter ABCG2 (Homo sapiens) (UniProt Q9UNQ0)
In words: LTEA_HepaRG_ABCG2: Life Technologies and Expression Analysis (LTEA) Assay for ABC Transporter (ABCG2) using HepaRG (AID 2283465). The method, boiled down: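 ABCG2 transcript was quantified by TaqMan qRT-PCR against three housekeeping genes in HepaRG cells. Cells were treated in duplicate for 48 h across an 8-point half-log series up to 100 uM, with 0.5% DMSO vehicle. Gain or loss versus DMSO was fit.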

Read-out in experiment [4]: ATP-citrate lyase (ACLY), ACLY (gene 47)
In words: LTEA_HepaRG_ACLY: Life Technologies and Expression Analysis (LTEA) Assay for ATP-citrate lyase (ACLY) using HepaRG (AID 2283466). In a few lines:
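ACLY mRNA quantified by qRT-PCR on Fluidigm arrays against three housekeeping genes, after 48 h chemical treatment of HepaRG cells (top concentration 100 uM, half-log steps, 0.5% DMSO vehicle). Up- or down-regulation fitted relative to DMSO.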

Read-out in experiment [5]: Peroxisomal acyl-coenzyme A oxidase 1 (ACOX1) gene, ACOX1 (gene 51)
The experiment can be described thus: LTEA_HepaRG_ACOX1: Life Technologies and Expression Analysis (LTEA) Assay for Peroxisomal acyl-coenzyme A oxidase 1 (ACOX1) gene using HepaRG (AID 2283467). The method, boiled down: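 ACOX1 transcript levels were quantified by TaqMan qRT-PCR against three housekeeping genes after 48 h chemical exposure of differentiated human HepaRG cells. Exposure used eight half-log steps topping at 100 uM, 0.5% DMSO vehicle, in duplicate. Bidirectional curve fits were made relative to DMSO.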

Read-out in experiment [6]: Alkaline Phosphatase, Placental (ALPP) gene, ALPP (gene 250)
The experiment can be described thus: LTEA_HepaRG_ALPP: Life Technologies and Expression Analysis (LTEA) Assay for Alkaline Phosphatase, Placental (ALPP) gene using HepaRG (AID 2283468).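 On AC50: differentiated human HepaRG liver cells in serum-free induction medium.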 The method, boiled down: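 ALPP transcript level, measured by qRT-PCR and normalized to three housekeeping genes (ACTB, GAPDH, POLR2A), after 48 h dosing of differentiated HepaRG in serum-free induction medium. Top concentration 100 uM with half-log dilutions (8 points, 0.5% DMSO, duplicates); bidirectional fitting relative to DMSO.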

Read-out in experiment [7]: Bcl-2 (BAD) gene, BAD (gene 572)
In words: LTEA_HepaRG_BAD: Life Technologies and Expression Analysis (LTEA) Assay for Bcl-2 (BAD) gene using HepaRG (AID 2283469). The method, boiled down:
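Read-out: qRT-PCR of BAD mRNA, normalized to three housekeeping genes. Human HepaRG cultures got 48 h chemical exposure in 0.5% DMSO, duplicate eight-point half-log series topping at 100 uM. Gain or loss of signal fitted versus DMSO vehicle.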

Read-out in experiment [8]: Bcl-2 (BAX) gene, BAX (gene 581)
The experiment can be described thus: LTEA_HepaRG_BAX: Life Technologies and Expression Analysis (LTEA) Assay for Bcl-2 (BAX) gene using HepaRG (AID 2283470). In a few lines: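 Cells were thawed, plated for 48 h, moved to serum-free induction medium and dosed for 48 h (highest concentration 100 uM, half-log steps, 0.5% DMSO). Total RNA was then analysed for BAX expression by qRT-PCR.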

Read-out in experiment [9]: adenosine kinase (ADK) gene, ADK (gene 132)
In words: LTEA_HepaRG_ADK: Life Technologies and Expression Analysis (LTEA) Assay for adenosine kinase (ADK) gene using HepaRG (AID 2283471). The method, boiled down:
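Read-out is ADK transcript level measured by qRT-PCR and normalised to three housekeeping genes. Cells are human HepaRG, dosed for 48 h at up to 100 uM in 0.5% DMSO. Gain or loss of signal is fitted against DMSO controls.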

Read-out in experiment [10]: Alpha-fetoprotein (AFP) gene, AFP (gene 174)
The experiment can be described thus: LTEA_HepaRG_AFP: Life Technologies and Expression Analysis (LTEA) Assay for Alpha-fetoprotein (AFP) gene using HepaRG (AID 2283472). In a few lines:
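Chemicals were tested on differentiated HepaRG cells for 48 hours at eight concentrations up to 100 uM, with 0.5% DMSO as vehicle. AFP expression was then quantified by qRT-PCR and analyzed for gain or loss relative to DMSO.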

Read-out in the next experiment: BCL2L11 (gene 10018)
The experiment can be described thus: LTEA_HepaRG_BCL2L11: Life Technologies and Expression Analysis (LTEA) Assay for Bcl-2 (BCL2L11) gene using HepaRG (AID 2283473). The method, boiled down:
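BCL2L11 transcript levels are measured by Fluidigm qRT-PCR, normalized to three housekeeping genes. HepaRG cultures were plated 48 h, then treated 48 h with test chemical (top 100 uM, half-log, 0.5% DMSO vehicle); curves were fitted bidirectionally against DMSO.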

Read-out in experiment [11]: Apolipoprotein A-V (APOA5) gene, APOA5 (gene 116519)
In words: LTEA_HepaRG_APOA5: Life Technologies and Expression Analysis (LTEA) Assay for Apolipoprotein A-V (APOA5) gene using HepaRG (AID 2283474). The method, boiled down:
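APOA5 transcript levels were quantified by qRT-PCR, normalized to three housekeeping genes, after 48 h chemical treatment of HepaRG cells (8 points, 100 uM maximum, half-log steps, 0.5% DMSO). Curves fitted in both directions against vehicle.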

Read-out in experiment [12]: Apoptosis regulator Bcl-2 (Homo sapiens) (UniProt P10415)
The experiment can be described thus: LTEA_HepaRG_BCL2: Life Technologies and Expression Analysis (LTEA) Assay for Bcl-2 gene using HepaRG (AID 2283475). In a few lines:
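Plated human HepaRG cells are exposed to test chemicals for 48 h across eight concentrations from 100 uM downward in half-log steps (0.5% DMSO). BCL2 expression is then measured by qRT-PCR with housekeeping normalisation and fitted bidirectionally against vehicle.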

Read-out in the next experiment: Caspase-3 (Homo sapiens) (UniProt P42574)
The experiment can be described thus: LTEA_HepaRG_CASP3: Life Technologies and Expression Analysis (LTEA) Assay for cysteine-aspartic acid protease (CASP3) using HepaRG (AID 2283477). The method, boiled down: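 Expression of CASP3 was quantified by TaqMan qRT-PCR against three housekeeping genes (ACTB, GAPDH, POLR2A), bidirectionally versus 0.5% DMSO. HepaRG cultures received compounds in duplicate, top 100 uM with half-log steps, for 48 h in serum-free induction medium.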

Read-out in experiment [13]: Cytochrome P450 (CYP24A1), CYP24A1 (gene 1591)
The experiment can be described thus: LTEA_HepaRG_CYP24A1: Life Technologies and Expression Analysis (LTEA) Assay for Cytochrome P450 (CYP24A1) using HepaRG (AID 2283478). The method, boiled down:
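mRNA of CYP24A1 quantified by TaqMan qRT-PCR (ACTB/GAPDH/POLR2A normalization) after 48 h chemical exposure of HepaRG cells, top concentration 100 uM, half-log steps, 0.5% DMSO vehicle, duplicates. Curves fitted bidirectionally against DMSO baseline.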

Read-out in experiment [14]: Cytochrome P450 (CYP1A2), CYP1A2 (gene 1544)
The experiment can be described thus: LTEA_HepaRG_CYP1A2: Life Technologies and Expression Analysis (LTEA) Assay for Cytochrome P450 (CYP1A2) using HepaRG (AID 2283479). In a few lines: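 CYP1A2 transcript measured by TaqMan qRT-PCR against three housekeeping genes after 48-hour chemical exposure of HepaRG cells. Eight-point half-log series topping at 100 uM in 0.5% DMSO, duplicates; gain or loss fitted relative to vehicle.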

Read-out in experiment [15]: Cytochrome P450 (CYP2B6), CYP2B6 (gene 1555)
The experiment can be described thus: LTEA_HepaRG_CYP2B6: Life Technologies and Expression Analysis (LTEA) Assay for Cytochrome P450 (CYP2B6) using HepaRG (AID 2283481). In a few lines:
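CYP2B6 transcript level quantified by qRT-PCR against three housekeeping genes, fitted bidirectionally relative to DMSO. HepaRG cultures received chemicals for 48 h, 8-point half-log series from 100 uM in 0.5% DMSO, duplicate wells, serum-free induction medium.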

Read-out in experiment [16]: ABC Transporter (ABCB11), ABCB11 (gene 8647)
In words: LTEA_HepaRG_ABCB11: Life Technologies and Expression Analysis (LTEA) Assay for ABC Transporter (ABCB11) using HepaRG (AID 2283463). In a few lines:
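ABCB11 transcript levels quantified by TaqMan qRT-PCR against three housekeeping genes after 48 h chemical exposure of HepaRG cultures. Concentrations up to 100 uM in half-log steps, 0.5% DMSO vehicle; both induction and suppression scored.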

Read-out in experiment [17]: cysteine-aspartic acid protease (CASP8), CASP8 (gene 841)
In words: LTEA_HepaRG_CASP8: Life Technologies and Expression Analysis (LTEA) Assay for cysteine-aspartic acid protease (CASP8) using HepaRG (AID 2283480). In a few lines: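 CASP8 transcript measured by TaqMan qRT-PCR with ACTB/GAPDH/POLR2A normalization, after 48 h chemical exposure of HepaRG cells in serum-free induction medium. Eight concentrations, top 100 uM, half-log steps, 0.5% DMSO vehicle; fits in both directions versus DMSO.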

Read-out in experiment [18]: Bcl-2 (BID) gene, BID (gene 637)
In words: LTEA_HepaRG_BID: Life Technologies and Expression Analysis (LTEA) Assay for Bcl-2 (BID) gene using HepaRG (AID 2283476). The method, boiled down:
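Cells are plated, cultured 48 h, switched to serum-free induction medium, then dosed 48 h (100 uM top, half-log steps, 0.5% DMSO). RNA is isolated and BID expression read by qRT-PCR.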

SMILES strings stand for the structures. Activity calls are given as the source filed them. How the source made its calls: active means hit-call score of the fitted dose curve at least 0.9, where 1 is the maximum; inactive means score below 0.9.

Caspase-3 (Homo sapiens), sequence (P42574 whole entry, looked up): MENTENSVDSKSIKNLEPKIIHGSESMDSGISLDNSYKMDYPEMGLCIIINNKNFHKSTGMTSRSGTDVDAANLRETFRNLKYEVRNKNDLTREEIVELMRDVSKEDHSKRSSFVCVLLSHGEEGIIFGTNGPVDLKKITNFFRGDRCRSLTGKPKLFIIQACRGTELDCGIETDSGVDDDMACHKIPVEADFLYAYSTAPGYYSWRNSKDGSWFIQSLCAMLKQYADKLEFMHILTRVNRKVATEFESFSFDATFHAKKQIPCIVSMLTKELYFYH
Broad substrate specificity ATP-binding cassette transporter ABCG2 (Homo sapiens), sequence (Q9UNQ0 whole entry, looked up): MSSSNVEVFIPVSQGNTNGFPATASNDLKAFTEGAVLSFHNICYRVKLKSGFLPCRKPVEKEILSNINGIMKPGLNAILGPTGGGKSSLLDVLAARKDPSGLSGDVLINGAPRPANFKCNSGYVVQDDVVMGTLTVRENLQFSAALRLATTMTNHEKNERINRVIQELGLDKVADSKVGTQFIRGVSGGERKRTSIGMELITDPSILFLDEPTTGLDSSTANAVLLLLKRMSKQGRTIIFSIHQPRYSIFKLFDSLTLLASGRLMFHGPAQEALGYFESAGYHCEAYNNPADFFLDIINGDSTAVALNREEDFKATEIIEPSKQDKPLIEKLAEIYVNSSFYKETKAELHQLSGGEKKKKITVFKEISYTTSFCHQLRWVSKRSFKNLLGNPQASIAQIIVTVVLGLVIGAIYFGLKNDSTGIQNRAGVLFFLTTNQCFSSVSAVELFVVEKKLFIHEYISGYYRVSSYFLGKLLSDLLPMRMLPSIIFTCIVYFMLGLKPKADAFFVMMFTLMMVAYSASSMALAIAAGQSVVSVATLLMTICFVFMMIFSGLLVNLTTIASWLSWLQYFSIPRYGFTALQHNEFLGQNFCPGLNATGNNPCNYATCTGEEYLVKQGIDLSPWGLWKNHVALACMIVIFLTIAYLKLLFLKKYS
Apoptosis regulator Bcl-2 (Homo sapiens), sequence (P10415 whole entry, looked up): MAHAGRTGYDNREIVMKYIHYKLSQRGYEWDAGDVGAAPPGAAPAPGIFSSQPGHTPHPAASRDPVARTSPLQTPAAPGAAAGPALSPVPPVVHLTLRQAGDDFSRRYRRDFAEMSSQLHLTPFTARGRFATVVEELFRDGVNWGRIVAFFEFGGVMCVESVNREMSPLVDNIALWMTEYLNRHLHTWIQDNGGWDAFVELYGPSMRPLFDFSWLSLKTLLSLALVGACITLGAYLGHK

As usually defined, the AC50 is the midpoint of the concentration-response curve, whichever way the signal moves. As to `Cc1nn(-c2cc(NS(C)(=O)=O)c(Cl)cc2Cl)c(=O)n1C(F)F`, the call in [1], in experiment [3], in [4], in experiment [5], in experiment [6] and in [7] was inactive. Further, the compound was called inactive (in [8]; in experiment [9]; in [10]; in the experiment with BCL2L11 (gene 10018); in experiment [11]; in [12]). The outcome (with Caspase-3 (Homo sapiens); in [13]; in experiment [14]) was inactive. The AC50 was 13.6 µM (active) in [2] and 11.8 µM (active) in [15].
With `CN(C)C(=O)Nc1cccc(C(F)(F)F)c1`, the call in experiment [1], in experiment [16], in experiment [2], in experiment [3], in experiment [4] and in experiment [5] was inactive. The compound was called inactive in experiment [6], in experiment [8], in experiment [9], in [10], in experiment [11] and in experiment [12]. The compound was classed as inactive (in the experiment with Caspase-3 (Homo sapiens); in [13]; in experiment [17]). Moreover, the AC50 with BCL2L11 (gene 10018) is 50 µM (active); in experiment [14] it was 42 µM (active); in [15] it was 2.55 µM (active).
On to `COP(=O)(OC)C(O)C(Cl)(Cl)Cl` (stereo unspecified), for which the compound was classed as inactive in experiment [1], in experiment [16], in experiment [2], in experiment [3], in experiment [4] and in experiment [5]. Besides, the compound was called inactive (in experiment [8]; in [9]; in experiment [10]; in the experiment with BCL2L11 (gene 10018); in [11]; in experiment [12]). The result (with Caspase-3 (Homo sapiens); in experiment [17]) was inactive. For the same compound, the results for the half-maximal activity concentration (AC50) in experiment [6] and in experiment [18] were 0.0572 µM (active) and 0.155 µM (active), respectively.

Values taken from PubChem BioAssay (EPA / NIEHS).
